# Experimental data reported in publication PMC7862700, “An all-to-all approach to the identification of sequence-specific readers for epigenetic DNA modifications on cytosine”.
# Experiments:
# Experiment in all cases: DAPPL (digital affinity profiling via proximity ligation, sequencing); 10 mM Tris-HCl pH 7.5, 50 mM NaCl, 1 mM DTT, 4% glycerol, room temperature, 30 min; GST-TFs on glutathione beads, 16-mer random dsDNA library, 0.1% formaldehyde crosslink after washing; high values mean tight binding
# FEV = molecular target: T1, FEV (Homo sapiens, UniProt Q99581 1-238); conditions: protein: recombinant; tags: N-terminal GST; dsDNA, one strand shown
# T1 sequence: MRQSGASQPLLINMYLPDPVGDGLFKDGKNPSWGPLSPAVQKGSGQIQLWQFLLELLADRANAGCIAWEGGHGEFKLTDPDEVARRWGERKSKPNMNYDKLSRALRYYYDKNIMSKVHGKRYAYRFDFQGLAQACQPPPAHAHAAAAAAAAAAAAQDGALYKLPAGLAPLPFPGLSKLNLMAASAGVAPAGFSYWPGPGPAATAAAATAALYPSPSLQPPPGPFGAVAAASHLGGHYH
# Procedure, shortened: (§1)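 Human transcription factors carrying a GST fusion were produced in yeast, bound to glutathione beads, tagged with DNA barcodes and pooled together with a tag-only sample. Each pool was held with 200 nmole of a random double-stranded 16-mer DNA library in Tris/NaCl/DTT/glycerol buffer for 30 min at room temperature, then washed, crosslinked in 0.1% formaldehyde, proximity-ligated with BsaI/T4 ligase (1 h, 37 °C), PCR-amplified and sequenced on an Illumina NextSeq500. Binding signal is the read frequency of each hexamer for a given factor divided by its frequency in the tag-only sample.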
# ETV5 = ETV5 (Homo sapiens, UniProt P41161 1-510); conditions: protein: recombinant; tags: N-terminal GST; dsDNA, one strand shown
# Procedure, shortened: as §1
# HSF1 = HSF1 (Homo sapiens, UniProt Q00613 1-529); conditions: protein: recombinant; tags: N-terminal GST; chain copies: 3; dsDNA, one strand shown
# Procedure, shortened: as §1
# SPIC = molecular target: T2, SPIC (Homo sapiens, UniProt Q8N5J4 1-248); conditions: protein: recombinant; tags: N-terminal GST; dsDNA, one strand shown
# T2 sequence: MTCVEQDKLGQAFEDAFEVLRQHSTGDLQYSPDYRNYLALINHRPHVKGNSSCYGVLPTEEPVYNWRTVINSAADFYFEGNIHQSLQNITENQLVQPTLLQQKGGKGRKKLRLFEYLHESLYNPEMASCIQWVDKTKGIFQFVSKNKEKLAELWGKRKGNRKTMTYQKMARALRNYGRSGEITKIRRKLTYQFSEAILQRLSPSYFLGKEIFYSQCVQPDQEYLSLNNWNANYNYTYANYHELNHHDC
# Procedure, shortened: as §1
# ELF4 = ELF4 (Homo sapiens, UniProt Q99607 1-663); conditions: protein: recombinant; tags: N-terminal GST; dsDNA, one strand shown
# Procedure, shortened: as §1
# ELK4 = molecular target: T3, ELK4 (Homo sapiens, UniProt P28324-2 1-405); conditions: protein: recombinant; tags: N-terminal GST; dsDNA, one strand shown
# T3 sequence: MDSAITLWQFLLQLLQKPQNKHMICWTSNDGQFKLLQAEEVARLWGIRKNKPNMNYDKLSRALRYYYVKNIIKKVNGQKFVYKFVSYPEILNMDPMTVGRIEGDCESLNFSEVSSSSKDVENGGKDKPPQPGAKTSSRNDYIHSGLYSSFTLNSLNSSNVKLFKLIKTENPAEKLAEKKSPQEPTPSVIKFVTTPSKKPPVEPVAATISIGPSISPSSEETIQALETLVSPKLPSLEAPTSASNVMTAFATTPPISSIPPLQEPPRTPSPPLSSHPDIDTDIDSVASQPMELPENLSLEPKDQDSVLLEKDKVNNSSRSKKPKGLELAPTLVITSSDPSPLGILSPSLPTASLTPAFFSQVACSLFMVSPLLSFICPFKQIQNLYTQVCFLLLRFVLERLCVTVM
# Procedure, shortened: as §1
# ETV2 = molecular target: T4, ETV2 (Homo sapiens, UniProt O00321 1-342); conditions: protein: recombinant; tags: N-terminal GST; dsDNA, one strand shown
# T4 sequence: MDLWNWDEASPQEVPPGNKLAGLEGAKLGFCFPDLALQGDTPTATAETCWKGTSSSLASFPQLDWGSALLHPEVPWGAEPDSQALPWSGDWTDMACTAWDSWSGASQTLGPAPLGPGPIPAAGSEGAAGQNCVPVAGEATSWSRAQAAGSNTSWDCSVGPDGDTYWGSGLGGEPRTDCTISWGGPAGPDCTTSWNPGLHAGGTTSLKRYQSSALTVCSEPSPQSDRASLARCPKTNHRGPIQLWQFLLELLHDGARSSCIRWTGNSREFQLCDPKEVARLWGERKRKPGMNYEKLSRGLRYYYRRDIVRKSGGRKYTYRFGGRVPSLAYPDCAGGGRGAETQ
# Procedure, shortened: as §1
# ELF3 = molecular target: T5, ELF3 (Homo sapiens, UniProt P78545 1-371); conditions: protein: recombinant; tags: N-terminal GST; dsDNA, one strand shown
# T5 sequence: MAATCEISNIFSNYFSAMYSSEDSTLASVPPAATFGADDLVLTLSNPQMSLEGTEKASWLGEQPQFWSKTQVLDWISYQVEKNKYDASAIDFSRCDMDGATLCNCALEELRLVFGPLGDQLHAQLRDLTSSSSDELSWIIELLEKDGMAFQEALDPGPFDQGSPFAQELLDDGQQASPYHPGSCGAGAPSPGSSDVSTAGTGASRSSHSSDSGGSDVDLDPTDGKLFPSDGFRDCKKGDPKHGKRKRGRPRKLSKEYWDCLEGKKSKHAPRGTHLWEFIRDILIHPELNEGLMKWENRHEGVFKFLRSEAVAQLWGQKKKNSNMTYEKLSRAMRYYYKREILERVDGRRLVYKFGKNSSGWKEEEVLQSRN
# Procedure, shortened: as §1
# CRX = CRX (Homo sapiens, UniProt O43186 1-299); conditions: protein: recombinant; tags: N-terminal GST; dsDNA, one strand shown
# Procedure, shortened: as §1
# ETV5, sequence (P41161 whole entry): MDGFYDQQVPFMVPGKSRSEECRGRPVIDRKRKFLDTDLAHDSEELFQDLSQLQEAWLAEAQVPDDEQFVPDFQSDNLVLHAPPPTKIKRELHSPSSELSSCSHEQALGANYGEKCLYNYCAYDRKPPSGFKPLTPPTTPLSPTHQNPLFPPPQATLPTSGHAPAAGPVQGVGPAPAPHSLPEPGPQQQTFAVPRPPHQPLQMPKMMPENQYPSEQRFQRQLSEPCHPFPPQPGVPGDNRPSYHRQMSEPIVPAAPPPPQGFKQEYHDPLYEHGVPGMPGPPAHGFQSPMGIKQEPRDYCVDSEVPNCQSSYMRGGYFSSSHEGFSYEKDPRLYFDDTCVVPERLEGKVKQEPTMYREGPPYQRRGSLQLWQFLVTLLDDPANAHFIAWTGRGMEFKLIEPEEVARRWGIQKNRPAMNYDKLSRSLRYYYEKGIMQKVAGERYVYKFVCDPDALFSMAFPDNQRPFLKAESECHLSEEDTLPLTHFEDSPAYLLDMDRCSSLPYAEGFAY
# CRX, sequence (O43186 whole entry): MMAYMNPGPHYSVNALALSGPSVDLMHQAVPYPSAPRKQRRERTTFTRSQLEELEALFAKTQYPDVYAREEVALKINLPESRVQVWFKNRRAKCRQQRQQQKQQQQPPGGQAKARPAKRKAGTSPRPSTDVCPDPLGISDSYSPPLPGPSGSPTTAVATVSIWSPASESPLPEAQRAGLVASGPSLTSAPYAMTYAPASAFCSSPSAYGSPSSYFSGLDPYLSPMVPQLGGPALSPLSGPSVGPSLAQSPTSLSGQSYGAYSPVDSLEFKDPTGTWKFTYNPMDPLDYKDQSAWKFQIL
# HSF1, sequence (Q00613 whole entry): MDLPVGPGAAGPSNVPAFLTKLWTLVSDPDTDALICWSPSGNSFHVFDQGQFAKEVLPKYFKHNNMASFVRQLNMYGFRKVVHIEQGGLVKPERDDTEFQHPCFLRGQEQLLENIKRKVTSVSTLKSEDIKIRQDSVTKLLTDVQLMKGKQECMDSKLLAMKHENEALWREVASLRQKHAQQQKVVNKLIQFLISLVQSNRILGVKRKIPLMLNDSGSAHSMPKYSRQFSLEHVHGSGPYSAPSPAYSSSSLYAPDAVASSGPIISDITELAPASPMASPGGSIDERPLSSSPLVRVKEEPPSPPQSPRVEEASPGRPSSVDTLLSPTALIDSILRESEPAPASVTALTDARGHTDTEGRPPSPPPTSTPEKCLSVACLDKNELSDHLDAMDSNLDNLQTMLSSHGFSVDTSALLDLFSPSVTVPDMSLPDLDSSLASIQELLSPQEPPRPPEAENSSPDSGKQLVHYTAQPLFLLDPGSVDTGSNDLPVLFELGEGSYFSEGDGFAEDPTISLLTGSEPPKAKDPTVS
# ELF4, sequence (Q99607 whole entry): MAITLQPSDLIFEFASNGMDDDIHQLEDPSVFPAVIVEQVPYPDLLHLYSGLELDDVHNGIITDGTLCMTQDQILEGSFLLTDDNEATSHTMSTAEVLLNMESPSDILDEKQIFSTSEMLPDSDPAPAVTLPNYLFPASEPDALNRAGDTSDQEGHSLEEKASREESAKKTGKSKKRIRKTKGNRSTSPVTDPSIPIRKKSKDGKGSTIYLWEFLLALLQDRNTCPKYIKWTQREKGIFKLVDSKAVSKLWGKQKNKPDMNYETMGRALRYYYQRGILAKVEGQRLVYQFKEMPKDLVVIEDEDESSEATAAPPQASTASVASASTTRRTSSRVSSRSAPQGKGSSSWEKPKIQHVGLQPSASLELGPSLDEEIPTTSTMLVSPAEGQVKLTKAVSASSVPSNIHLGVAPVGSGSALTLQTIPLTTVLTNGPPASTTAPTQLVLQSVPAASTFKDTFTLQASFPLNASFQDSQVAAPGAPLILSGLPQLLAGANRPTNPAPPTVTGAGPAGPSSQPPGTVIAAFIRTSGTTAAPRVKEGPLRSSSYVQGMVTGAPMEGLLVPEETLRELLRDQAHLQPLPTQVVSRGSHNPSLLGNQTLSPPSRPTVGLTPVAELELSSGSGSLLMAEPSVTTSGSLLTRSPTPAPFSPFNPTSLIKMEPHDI
sequence,measurement,setting,value
ACCCAT,binding signal,FEV,"1.17 fold enrichment (6-mer frequency, TF over GST control)"
same,binding signal,ETV5,"1.25 fold enrichment (6-mer frequency, TF over GST control)"
same,binding signal,HSF1,"1.05 fold enrichment (6-mer frequency, TF over GST control)"
same,binding signal,SPIC,"1.15 fold enrichment (6-mer frequency, TF over GST control)"
same,binding signal,ELF4,"1.25 fold enrichment (6-mer frequency, TF over GST control)"
same,binding signal,ELK4,"1.17 fold enrichment (6-mer frequency, TF over GST control)"
same,binding signal,ETV2,"1.18 fold enrichment (6-mer frequency, TF over GST control)"
same,binding signal,ELF3,"1.23 fold enrichment (6-mer frequency, TF over GST control)"
same,binding signal,CRX,"1.06 fold enrichment (6-mer frequency, TF over GST control)"
